Hits are enriched below; roughly 2.8% of the tested compounds scored in any of these assays.
Six1-Eya2 blk: inhibitors of human Six1/Eya2 interaction; Q15475+O00167; 0.56% of 360,000 active; activity change, % (test concentration not listed); AlphaScreen GST-Six1/His-Eya2 binding, biochemical; hits give low values; AID 651725; in the data active = activity change below about -65%; inconclusive = mostly about -30% to -63%; also: % is scaled to controls: 0 for no effect and ±100 for the full control effect
Target sequence (O00167 whole entry, looked up): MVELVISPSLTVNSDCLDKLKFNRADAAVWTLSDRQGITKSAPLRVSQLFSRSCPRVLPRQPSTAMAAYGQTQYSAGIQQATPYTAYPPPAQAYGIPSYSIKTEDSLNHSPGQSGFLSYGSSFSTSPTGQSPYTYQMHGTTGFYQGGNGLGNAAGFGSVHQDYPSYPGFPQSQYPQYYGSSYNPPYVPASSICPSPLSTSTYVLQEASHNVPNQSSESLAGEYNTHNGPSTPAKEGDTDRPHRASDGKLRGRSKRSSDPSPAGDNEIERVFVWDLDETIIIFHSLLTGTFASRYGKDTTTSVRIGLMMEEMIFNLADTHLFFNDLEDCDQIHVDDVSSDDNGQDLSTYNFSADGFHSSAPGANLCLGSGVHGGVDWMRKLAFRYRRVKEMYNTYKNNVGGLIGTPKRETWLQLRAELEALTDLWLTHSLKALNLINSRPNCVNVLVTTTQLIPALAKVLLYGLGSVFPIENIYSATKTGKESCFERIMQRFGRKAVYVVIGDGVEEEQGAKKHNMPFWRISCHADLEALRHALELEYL
Target sequence (Q15475 whole entry, looked up): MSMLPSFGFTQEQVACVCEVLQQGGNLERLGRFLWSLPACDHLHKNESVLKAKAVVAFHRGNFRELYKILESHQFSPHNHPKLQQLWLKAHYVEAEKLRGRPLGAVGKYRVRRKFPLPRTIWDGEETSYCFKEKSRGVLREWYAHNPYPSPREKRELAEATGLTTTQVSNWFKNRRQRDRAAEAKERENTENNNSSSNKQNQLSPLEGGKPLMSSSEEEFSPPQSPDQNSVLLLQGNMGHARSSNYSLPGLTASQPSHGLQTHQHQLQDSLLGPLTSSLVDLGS
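GST-Six1 + His-Eya2 (5X stock: 250/500 nM); Tris pH 8.0, 300 mM NaCl, 0.05% BSA, 0.02% Tween 20; GSH donor/Ni acceptor beads; 1 h 37 °C dark; AlphaScreen readout.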
CtBP-E1A blk: blocks the CtBP interaction with E1A; 0.49% of 340,000 active; activity change, % (no concentration beside the values); AID 651724; AlphaScreen GST-E1A/His-CtBP binding, 1536-well; hits give low values; in the data active = activity change below about -65%; inconclusive = mostly about -30% to -63%; also: % is scaled to controls: 0 for no effect and ±100 for the full control effect
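GST-E1A and His-tagged CtBP (125 nM each as 5X stock) were preincubated with pin-transferred compound for 2 h at 37 °C in the dark, then glutathione donor and nickel acceptor beads were added for 1 h before AlphaScreen reading.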
TGFb inhibitor: blocks TGF-b signaling | HepG2 CAGA-GFP TGF-b/SMAD3 reporter, GFP fluorescence, 18 h; TGF-beta stimulated, 500 pg/mL final | Potency, µM (highest dose often 46.1 µM), for the others: top-dose activity, negative = inhibition, actives largely listed as inhibitors | 1.2% of 410,000 active; also: potency is read from the fitted curve at half-maximal effect; % is scaled to controls: 0 for no effect and ±100 for the full control effect; nearly all actives have a fitted effect of over 65% in size
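Inhibition of TGF-beta-driven CAGA-GFP reporter expression in HEPG2 cells is measured by cellular GFP fluorescence after 18 h stimulation with 500 pg/mL recombinant TGF-beta in 1% FBS medium at 37 degrees C.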
ATXN2 expr inh: ATXN2 expression inhibition; AID 1745845; HEK-293 ATXN2-luciferase reporter, luminescence, 24 h; Potency, µM (highest dose often 57 µM), inactives show at the top dose activity change, negative = inhibition, hits mostly inhibitors; 0.72% of 360,000 active; also: potency is read from the fitted curve at half-maximal effect; % is scaled to controls: 0 for no effect and ±100 for the full control effect; nearly all actives have a fitted effect of over 55% in size
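ATXN2-luciferase reporter cells (luciferase flanked by upstream and downstream ATXN2 gene portions) were treated 24 h at 37 °C with compounds at up to 57 uM. SteadyGlo luminescence gave expression; GF-AFC fluorescence gave viability.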
HepG2 viability: HepG2 cytotoxicity, counter-screen for TGF-b inhibitors. HepG2 CAGA-GFP viability, ATP luminescence, 18 h. 0.76% of 410,000 active. Potency, µM (titrated, usually from 46.1 µM), inactives show at the top dose activity change, negative = cytotoxicity, usual class: cytotoxic; also: potency is read from the fitted curve at half-maximal effect
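CellTiter-Glo luminescence gave cytotoxicity after 18 hours at 37 degrees C. The cells were HepG2 CAGA-GFP in 1% FBS DMEM, stimulated with 500 pg/mL TGF-beta after compound addition. %Activity was normalised to no-cell wells (complete cell-killing) and DMSO (no toxicity), and curves were fitted and classified.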
ATXN viability: cell viability loss in ATXN counter-screen | S2 cells (HEK-293 line with an ATXN2-luciferase reporter) viability, CellTiter-Fluor protease fluorescence, 24 h | Potency, µM (series often up to 56.7 µM), hits mostly cytotoxic | 0.49% of 400,000 active | AID 651635; also: potency is read from the fitted curve at half-maximal effect; nearly all actives have a fitted effect of over 40% in size
Active calls of the source: *; i = inactive; ? = inconclusive; . = not tested or not shown; ! = repeats disagree. Unless noted, calls follow the shape of the dose curve; as a rule, active = well fitted curve in the direction sought with a large enough effect; inconclusive = small, poorly fitted or top-dose-only effect, or another doubt; inactive = no such curve, though single readings can be large; an effect the other way counts as inactive or inconclusive.

SMILES | Six1-Eya2 blk | CtBP-E1A blk | TGFb inhibitor | ATXN2 expr inh | HepG2 viability | ATXN viability
COC(=O)c1c(OCc2ccccn2)cc(=O)n2c1CCN(Cc1ccc3c(c1)CCCN3C)CC2 | . | . | . | . | . | i
O=C(Nc1ccc(F)cc1)c1nc(SCc2ccccc2F)ncc1Cl | . | . | ? | . | -19.3% | .
COc1ccc(/C=C(/C#N)c2nc(-c3ccc(Br)cc3)cs2)cc1 | . | . | 22.0% | -7.4% | 4.7% | i
CC(C)NC(=O)C1(C)CSCC(=O)N1Cc1cccc(C(F)(F)F)c1 (stereo not drawn) | 0.1 | -19.0 | . | . | . | .
Cc1cccc(/C=C/c2onc(C)c2[N+](=O)[O-])n1 | 0.8 | 1.6 | 0.0% | ? | -166.5% | 17.8µM*
O=C(CNc1ccc2ccccc2c1)N/N=C/c1ccc([N+](=O)[O-])o1 | -3.4 | -1.9 | 8.91µM* | -6.5% | 7.94µM* | ?
CO[C@H]1[C@H](NC(=O)c2ccsc2)c2ccccc2C12CCN(Cc1cnn(C)c1C)CC2 | . | . | . | . | . | i
CC(c1ccccc1)N1C(=O)c2cccnc2C1=O (stereo not drawn) | 4.9 | 3.1 | 2.4% | -8.5% | -2.9% | i
Cc1cc(-c2ccc(N=Nc3ccc4c(S(=O)(=O)O)cc(S(=O)(=O)O)c(N)c4c3O)c(C)c2)ccc1N=Nc1ccc2c(S(=O)(=O)O)cc(S(=O)(=O)O)c(N)c2c1O | . | . | . | . | . | 12.6µM*
COc1ccc(N(C(=O)c2cnccn2)C(C(=O)NC2CCCCC2)c2ccc(Cl)cc2)cc1 (stereo not drawn) | 6.7 | 4.0 | 11.3% | -8.3% | -0.1% | i
Fc1ccccc1C1CC(c2ccco2)=Nc2ccccc2S1 (stereo not drawn) | -14.0 | 0.3 | 17.8µM* | . | -132.0% | ?
COC(=O)N/N=C/c1ccc([N+](=O)[O-])o1 | -3.3 | -22.8 | -25.0% | -24.8% | -22.5% | i
COc1cc2c(Nc3ccc(Br)cc3F)ncnc2cc1OCC1CCN(C)CC1 | . | . | . | 30.6µM*! | . | i
Cc1cc(C)c2c(N)c(C(=O)Nc3ncc(C)s3)sc2n1 | -1.3 | -20.1 | 0.0% | 2.51µM* | -53.4% | i
CC(C)N=c1scc(-c2cccs2)n1/N=C/c1ccc(O)c(O)c1O | -76.3* | ? | 2.8% | ? | -31.0% | ?
NC(N)=N/N=C/c1ccccc1 | -0.4 | 0.3 | 11.4% | -24.1% | 10.8% | ?
Cc1ccc(-c2csc(-c3c[nH]c4ccccc34)n2)c(C)c1 | -7.0 | -0.3 | ? | 23.7% | 20µM* | i
O=C(O)CNC(=O)CC1S/C(=N/N=C2/NC(=O)CS2)NC1=O (stereo not drawn) | -66.8* | ? | 0.0% | 9.6% | -14.0% | i
Cc1cc(C)n(CC(O)Cn2c3ccccc3c3ccccc32)n1 (stereo not drawn) | -1.8 | 6.4 | -17.4% | -14.1% | -23.2% | i
Cc1ccc(N=C2SC(C(=O)Nc3ccc(OC(F)(F)F)cc3)C(N)=C2C(=O)Nc2c(C)cc(C)cc2C)cc1 (stereo not drawn) | -2.1 | -0.7 | 7.08µM* | ? | 11.2µM* | .
CCOc1ccc(NC(=O)Cn2ncc3c2-c2cc(C)ccc2OC3)cc1 | . | . | -9.6% | 2.2% | -7.4% | i
CCC(C(=O)Nc1ccc(C)c(Cl)c1)n1c(=O)c(-c2ccccc2NC(C)=O)nc2ccccc21 (stereo not drawn) | . | . | 12.6µM* | ? | -9.5% | ?
Cc1[nH]n(C(N)=S)c(=O)c1N=Nc1cccc([N+](=O)[O-])c1C | -1.3 | . | ? | . | 20µM* | i
COc1ccc(CCNC(=O)c2coc(=O)c(Br)c2)cc1 | -1.3 | 5.2 | 17.8µM* | ? | 12.6µM* | .
CCN(CC)CCCNC(=O)c1oc2c(c1C)-c1nn(Cc3ccc(Cl)cc3)cc1CC2 | . | . | -25.0% | . | 12.6µM* | .
SMILES | Six1-Eya2 blk | CtBP-E1A blk | TGFb inhibitor | ATXN2 expr inh | HepG2 viability | ATXN viability
COc1cccc(N2[C@@H](CC(C)=O)c3ccc(/C=C/C(C)=O)cc3S2(=O)=O)c1 | 0.3 | 3.4 | 15.8µM* | ? | -37.1% | .
O=C(CCC(=O)Nc1ccc(F)cc1)N/N=C/c1cc([N+](=O)[O-])ccc1O | ? | -86.2* | -8.4% | ? | -17.3% | ?
O=C(CN1CCCN(S(=O)(=O)c2ccc(Br)cc2)CC1)Nc1cccc(C(F)(F)F)c1 | . | . | 7.94µM* | ? | -50.3% | ?
COc1ccc(CNc2nc(=S)[nH]c3cc(OC)c(OC)cc23)cc1 | -81.6* | . | 2.1% | . | -9.7% | ?
COc1ccc(C2c3c(ncn(CCCN4CCOCC4)c3=N)Oc3ccc4ccccc4c32)cc1OC (stereo not drawn) | -3.2 | . | ? | . | -73.9% | ?
Cc1ccc2nc(SCC3CCCCO3)[nH]c2c1 (stereo not drawn) | -5.0 | -23.4 | -3.1% | 11.2µM* | 24.6% | i
CC(=O)Oc1ccc(N(C(C)=O)S(=O)(=O)c2ccc(C)cc2)c2ccccc12 | -8.3 | -0.5 | -29.7% | 26.7µM* | -36.4% | ?
CCOC(=O)C1=C(C)N=c2s/c(=C/c3cccc([N+](=O)[O-])c3O)c(=O)n2C1c1ccccc1 (stereo not drawn) | -70.9* | -79.9* | -13.5% | -23.5% | 4.4% | ?
COc1ccccc1-c1cc(C(F)(F)F)nc(S(=O)(=O)CCCC(=O)O)n1 | -9.0 | 2.9 | 17.8µM* | ? | -45.9% | ?
Cc1cc2nc3c(=O)n(C)c(=O)n(C)c3nc2cc1N=CN(C)C | . | . | 33.7% | 4.4% | -28.3% | i
CCOC(=O)c1ccc(N2C(=O)c3n[nH]c(-c4ccco4)c3C2c2ccc(C)cc2)cc1 (stereo not drawn) | . | . | ? | ? | 15.8µM* | 28.2µM*
CCn1c(=O)c2cc(C(=O)NCc3cc(OC)ccc3OC)sc2c2ccccc21 | . | . | 2.51µM* | -8.1% | -27.8% | i
COc1cc(S(N)(=O)=O)cc(C(=O)O)c1OC | . | . | . | 4.3% | . | i
CCOC(=O)c1c(-c2ccccc2)oc2ccc(OCC(O)CNCCN(C)C)cc12 (stereo not drawn) | 1.0 | 0.3 | ? | -36.2% | 14.1µM* | .
COc1ccc(C(=O)c2ccc(Cl)cc2)c2ccccc12 | 36.3 | 13.2 | -12.8% | -8.2% | -8.0% | i
c1ccc2c(C(c3c[nH]c4ccccc34)c3c[nH]c4ccccc34)c[nH]c2c1 | . | . | ? | . | -109.5% | .
CN(C)c1nc(Cc2ccc(NC(=O)c3ccc(C(F)(F)F)cc3)cc2)nc(N(C)C)c1CC(=O)O | . | . | . | 2.1% | . | .
COc1ccc(CCNC(=O)c2ccc(Br)cc2)cc1 | 9.4 | 8.1 | 2.1% | 3.9% | -3.3% | i
Cc1c(N=NC2=C(O)CCCC2=O)c(=O)n(-c2ccccc2)n1C | -79.4* | -91.8* | -12.2% | -10.8% | -2.2% | i
